Compounds without any hit were thinned out: in the full panel of roughly 83,000, 20% have a hit.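 Single-concentration screen, 48 h exposure, 96-well plates. Endpoint: percent growth. Below 10 = active.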 A number with no mark means an inactive call. Activity calls are given as the source filed them.
Legend:
Assay in all cases: NCI-60 one-dose screen, 48 h (100 = growth as untreated, 0 = no growth, -100 = all killed)
NCI-H23 lung = conditions: 10 µM unless noted
NCI-H226 lung = conditions: 10 µM unless noted
NCI-H322M lung = conditions: 10 µM unless noted
NCI-H460 lung = conditions: 10 µM unless noted
HOP-92 NSCLC = conditions: 10 µM
NCI-H522 lung = conditions: 10 µM
A549/ATCC NSCLC = conditions: 10 µM unless noted
786-0 renal = conditions: 10 µM unless noted
HOP-62 NSCLC = conditions: 10 µM unless noted
COLO 205 colon = conditions: 10 µM unless noted

| Structure (SMILES) | growth (NCI-H23 lung) | growth (NCI-H226 lung) | growth (NCI-H322M lung) | growth (NCI-H460 lung) | growth (HOP-92 NSCLC) | growth (NCI-H522 lung) | growth (A549/ATCC NSCLC) | growth (786-0 renal) | growth (HOP-62 NSCLC) | growth (COLO 205 colon) |
| --- | --- | --- | --- | --- | --- | --- | --- | --- | --- | --- |
| CCOC(=O)c1c(C)oc2ncnc(Nc3ccc(C(=O)NCCc4ccccc4)cc3)c12 | 81.8% | 63.2% | 92.9% | 83% | 61.6% | 66.9% | 56.6% | 74.9% |  |  |
| COc1ccc2cn3c4ccc(O)cc4[nH]c(=O)c3c2c1 | 25.3% | 54.7% | 41% |  |  |  | 19.3% | 24.1% | 25.8% | -7.26% (active) |
| CCOC(=O)c1cc(C(=O)c2ccc(Br)cc2)n2cc(C)cc(C)c12 | 95.2% | 87.2% | 96.7% | 95.9% | 77.9% | 77.3% | 75.7% | 96.3% |  |  |
| Cc1nnc(/N=C2\NC(=O)/C(=C/C=C/c3ccccc3)S2)s1 | 55.2% | 78% | 72.8% | 24.5% | 56.9% | 1.52% (active) | 39.8% | 66.9% |  |  |
| CCCCCCCCCCCCCCCCCC1=NCCN1CCNC(C)=O | 93% | 100% | 90.6% | 50.5% | 62.1% | 98.8% | 79.3% | 92.3% |  |  |
| O=C(Nc1ccc(-n2cc(-c3ccncc3)c(-c3ccc(Cl)c(O)c3)n2)cc1)c1cc(Cl)cc(Cl)c1 | 60.3% | 111% | 60.4% |  |  |  | 41.4% | -39% (active) | 22.2% | 72.9% |
| CCOC(=O)C1CCCN1C(=O)C1(NC(C)=O)CCCC1 (stereo unspecified) | 100% | 104% | 91.3% | 98.2% | 84.7% | 107% | 101% | 102% |  |  |
| CC(=O)Oc1cc2ccccc2cc1C(C)C | 107% | 101% | 115% |  |  |  |  | 101% | 104% | 112% |
| N=C(N)c1ccc(-c2ccc(-c3ccc(F)cc3)s2)cc1 | -91.8% (active) | -77.3% (active) | -91.2% (active) | -88.9% (active) | -86.2% (active) | -58.9% (active) | -74.2% (active) | -82.1% (active) |  |  |
| COc1cc(OC)c(NC(=O)n2ncc3cc(Nc4ncnc5ccccc45)ccc32)cc1Cl | 97.5% | 104% | 14.1% | 108% | 87.3% | 72.1% | 80.3% | 73.1% |  |  |
| CCS(=O)(=O)OCCO[C@H]1Cc2cc3ccc(=O)oc3cc2OC1(C)C | 105% | 98.4% | 111% | 105% | 103% | 89.1% | 97.3% | 106% |  |  |
| COc1cc2ncnc(-n3ncc4cc(NC(=O)Nc5ccccc5)ccc43)c2cc1OC | 3.14% (active) | -13.9% (active) | 30.9% | 26.8% | -20.3% (active) | 19.9% | 24.1% | 28% |  |  |
| Nc1nc2c(c3ncncc13)C(c1cccc(C(F)(F)F)c1)Cc1ncncc1-2 (stereo unspecified) | 18.4% | 55.6% | 39% | 10% | 46% | 32.9% | 39.8% | 28.5% |  |  |
| COc1cc2cn3c4ccc(O)cc4[nH]c(=O)c3c2cc1OC | -6.02% (active) | 8.14% (active) | 1.3% (active) |  |  |  | 10.6% | 1.09% (active) | 4.45% (active) | -19.5% (active) |
| CC(CCN1CCN(CCC(C)CC(C)(C)C)C1CC(C)CC(C)(C)C)CC(C)(C)C (stereo unspecified) | 100% | 98.7% | 99.8% |  |  |  | 96.2% | 97.9% | 93.5% | 86.2% |
| CCCCCSc1ccc2nc(NC(=O)OCCC)sc2c1 | 25.5% | 30.1% | 50% | 13.9% | 36.3% | 29.4% | 46.4% | 31.1% |  |  |
| COC(=O)c1ccc2[nH]c(O)c(C(=Nc3ccc(N(C)C(=O)CN4CCN(C)CC4)cc3)c3ccc(OC)cc3)c2c1 | 28.1% | 25.8% | 38% | 14.8% | 38% | 17.4% | 16% | 21.7% |  |  |

| Structure (SMILES) | growth (NCI-H23 lung) | growth (NCI-H226 lung) | growth (NCI-H322M lung) | growth (NCI-H460 lung) | growth (HOP-92 NSCLC) | growth (NCI-H522 lung) | growth (A549/ATCC NSCLC) | growth (786-0 renal) | growth (HOP-62 NSCLC) | growth (COLO 205 colon) |
| --- | --- | --- | --- | --- | --- | --- | --- | --- | --- | --- |
| COc1cc(OC)c2c(=O)cc(-c3ccccc3)oc2c1 | 106% | 101% | 93.2% | 104% | 54.9% | 82.8% | 96.7% | 49% |  |  |
| CCOC(=O)c1c(C)oc2ncnc(Nc3ccc(NC(=O)Nc4cccc(Cl)c4)cc3)c12 | 64.1% | 54.8% | 83.6% | 67.2% | 50.7% | 57.2% | 32.3% | 79.1% |  |  |
| COc1ccc(/C=N/c2cc(C(C)(C)C)nn2-c2ccccc2)cc1 | 106% | 89% | 110% |  |  |  | 101% | 93.7% | 111% | 105% |
| CCCCCCCCCC(C)NC(=O)CCl (stereo unspecified) | 90% | 96.5% | 96.6% |  |  |  |  | 93.1% | 102% | 113% |
| CCOc1ccc2nc3ccc(Cl)cc3nc2c1 | 65.4% | 81.3% | 96.6% | 95.9% | 73.9% | 76.9% | 94.9% | 81.1% |  |  |
| Nc1nc2c(c3cnccc13)C(c1ccc(Cl)c(Cl)c1)Cc1cnccc1-2 (stereo unspecified) | -37.6% (active) | -26% (active) | -26.6% (active) | -29.6% (active) | -45% (active) | -16.4% (active) | -24.7% (active) | -65.8% (active) |  |  |
| COC(c1ccccc1)C(Br)C(=O)c1ccccc1 (stereo unspecified) | 109% | 92.5% | 96.2% | 127% | 71.1% | 74.9% | 95.3% | 92.2% |  |  |
| [2H]c1nc(=Nc2cc(NC(=O)C=C)c(N(C)CCN(C)C)cc2OC)[nH]c(-c2cn(C([2H])([2H])[2H])c3ccccc23)c1[2H] | 60.3% | 75.2% | 2.1% (active) | 57.3% | 22.9% | 13.3% | 40.6% | 48.7% |  |  |
| COc1cc(/C=C/C(=O)c2ccc(F)cc2)ccc1OCCCCOc1cc2c(cc1OC)C(=O)N1CCCC1C=N2 (stereo unspecified) | -33.9% (active) | -8.87% (active) | 88.1% | -49.5% (active) | -43.9% (active) | -61.1% (active) | 45.9% |  |  |  |
| CCOC(=O)c1c(C)oc2ncnc(Nc3ccc(NC(=O)Nc4ccc(CC)cc4)cc3)c12 | 90.7% | 104% | 102% | 106% | 94.3% | 83.5% | 89.2% | 99.8% |  |  |
| COc1ccc2c(c1)/C(=C1/S/C(=N/c3nnc(C)s3)NC1=O)C(=O)N2Cc1ccc(Br)cc1 | 26.5% | 54.7% | 35.1% | 6.08% (active) | 25.7% | 29.6% | 20.7% | 34% |  |  |
| Nc1nc2c(c3cnccc13)C(c1cccc(Br)c1)Cc1cnccc1-2 (stereo unspecified) | -0.611% (active) | 25.5% | 31.5% | 4.41% (active) | 15.6% | 3.33% (active) | 13.2% | 14.1% |  |  |
| Cc1cc2c(-c3nc4ccccc4[nH]3)c(O)c(O)cc2c(O)c1-c1c(C)cc2c(-c3nc4ccccc4[nH]3)c(O)c(O)cc2c1O | -19.5% (active) | -18.2% (active) | 20.2% | -53.7% (active) | 29.1% | -36.8% (active) | -25.4% (active) | -11.1% (active) |  |  |
| O=C(OCC1CC2(Cl)C(Cl)=C(Cl)C1(Cl)C2(Cl)Cl)C1C(C(=O)OCC2CC3(Cl)C(Cl)=C(Cl)C2(Cl)C3(Cl)Cl)C2(Cl)C(Cl)=C(Cl)C1(Cl)C2(Cl)Cl (stereo unspecified) | 105% | 99.2% | 98.4% |  |  |  | 103% | 94% | 108% | 99.7% |
| COc1cc(-c2cc3cnccc3c3nc(N)c4ccncc4c23)cc(OC)c1OC | 64.3% | 56.1% | 58.7% | 54.9% | -0.882% (active) | 57.1% | 42.5% | 24.8% |  |  |
| CCOC(=O)C(C)C(C)(O)c1ccccc1 (stereo unspecified) | 98.5% | 94.1% | 93.2% |  |  |  |  | 94.1% | 109% | 112% |

Source: PubChem BioAssay (NCI)
